In the library only some 9.5% were active in any assay of this set; here they are far more common.
Tau fibril FP: tau fibrillization inhibition (FP) | Potency, µM (titrated, usually from 57.7 µM), inactives show at the highest dose activity, negative = inhibition, hits mostly inhibitors | P10636 | 280,000 compounds, 0.39% hits | K18 P301L tau heparin fibrillization, Alexa594 FP, 6 h; also: nearly all actives have a fitted effect of over 55% in size
Target sequence (P10636 561-689 P618L limits assumed): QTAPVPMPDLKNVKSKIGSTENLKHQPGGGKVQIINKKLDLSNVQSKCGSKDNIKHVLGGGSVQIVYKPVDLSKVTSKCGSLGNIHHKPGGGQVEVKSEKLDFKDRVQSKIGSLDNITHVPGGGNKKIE
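Compound effects on tau fibrillization are measured by Alexa 594 fluorescence polarization (ex 555, em 632 nm). K18 P301L tau is used at 15 uM with 0.24 uM labeled tracer, and 20 uM heparin induces aggregation over 6 hr at 37 C.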
ALDH1A1 block: ALDH1A1 (human) enzyme inhibition | P00352 | Purified ALDH1A1, NADH fluorescence, propionaldehyde substrate | Potency, µM (top dose mostly 75.3 µM), for the others: at the highest dose activity, negative = inhibition, most hits filed as inhibitors | 220,000 compounds, 7.3% hits | AID 1030; active = well fitted inhibition curve with a large enough effect, not every such curve was filed as active; inconclusive = small, poorly fitted or top-dose-only effect, or another doubt; inactive = no such curve, though single readings can be large or run the other way;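 also: plate controls were no enzyme wells and a reference inhibitor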
Tau fluor cs: counter-screen for tau fibril formation inhibitors; tau K18 P301L Alexa594 fluorescence, heparin fibrillization; Potency, µM (doses to about 57.7 µM), for inactives: top-dose activity change, negative = decrease; 280,000 compounds, 0.93% hits; AID 1463; also: nearly all actives have a fitted effect of over 55% in size
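Human K18 P301L tau (15 uM unlabeled plus 0.24 uM Alexa 594-labeled, final) in 100 mM sodium acetate pH 7 was mixed with compound and 20 uM heparin and incubated 6 hr at 37 C.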
Tau fibril ThT: tau fibrillization inhibition (ThT binding); P10636; recombinant tau K18 P301L (four-repeat tau fragment), heparin-induced fibrillization, ThT fluorescence; Potency, µM (doses to about 57.4 µM), inactives show at the top dose activity, negative = inhibition, most hits filed as inhibitors; 270,000 compounds, 2.1% hits; AID 1460; also: nearly all actives have a fitted effect of over 55% in size
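Tau K18 P301L fragment (15 uM unlabeled plus 0.24 uM Alexa 594-labeled) in 100 mM sodium acetate pH 7 with compound, fibrillization induced by 20 uM heparin for 6 hr at 37 C. Thioflavin T (30 uM) added, fluorescence read after 1 hr (ex 450, em 510 nm).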
HPGD inh: inhibitors of human 15-hydroxyprostaglandin dehydrogenase (HPGD). AID 894. Potency, µM, for the others: at the highest dose activity change, negative = inhibition, hits mostly inhibitors. 150,000 compounds, 4.3% hits. P15428. purified HPGD, NADH fluorescence kinetic, PGE2 substrate; active = well fitted inhibition curve with a large enough effect, not every such curve was filed as active; inconclusive = small, poorly fitted or top-dose-only effect, or another doubt; inactive = no such curve, though single readings can be large or run the other way
Target sequence (P15428 whole entry, looked up): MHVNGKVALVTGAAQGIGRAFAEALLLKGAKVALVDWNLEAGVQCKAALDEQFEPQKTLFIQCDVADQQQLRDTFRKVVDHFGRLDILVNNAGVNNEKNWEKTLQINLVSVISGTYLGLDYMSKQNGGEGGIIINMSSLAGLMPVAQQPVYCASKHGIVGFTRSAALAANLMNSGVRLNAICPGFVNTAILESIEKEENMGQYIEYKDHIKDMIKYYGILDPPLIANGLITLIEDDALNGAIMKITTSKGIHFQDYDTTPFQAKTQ
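20 nM HPGD preincubated 15 min at room temperature with compound in 50 mM Tris-HCl pH 8, 0.01% Tween 20. Started with 1 mM NAD+ and 30 uM prostaglandin E2; NADH fluorescence (360/450 nm) read 5 times over 30-s intervals, last minus first.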
NPSR antagonist: antagonists of human neuropeptide S receptor cAMP signaling. Q6W5P4. CHO-NPSR cells, cAMP TR-FRET, antagonist mode. Potency, µM (titrated, usually from 38.3 µM), inactives show at the top dose activity change, negative = inhibition, most hits filed as inhibitors. 220,000 compounds, 1% hits. AID 1461; also: nearly all actives have a fitted effect of over 50% in size
Target sequence (Q6W5P4 whole entry, looked up): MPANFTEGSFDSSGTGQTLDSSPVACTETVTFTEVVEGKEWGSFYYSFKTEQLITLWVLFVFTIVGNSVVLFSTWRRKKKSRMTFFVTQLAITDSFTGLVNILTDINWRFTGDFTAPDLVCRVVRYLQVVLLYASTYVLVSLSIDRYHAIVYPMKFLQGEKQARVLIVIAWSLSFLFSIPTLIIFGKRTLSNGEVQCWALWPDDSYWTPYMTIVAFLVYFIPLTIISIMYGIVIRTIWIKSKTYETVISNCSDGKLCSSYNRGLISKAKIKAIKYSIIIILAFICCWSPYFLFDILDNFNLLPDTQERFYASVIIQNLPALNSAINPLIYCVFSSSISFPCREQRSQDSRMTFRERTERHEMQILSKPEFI
The depositor's hits bear a star; ? = inconclusive; / = not tested or not shown; [ ] = remark or other dose. Unless noted, calls follow the shape of the dose curve; as a rule, active = well fitted curve in the direction sought with a large enough effect; inconclusive = small, poorly fitted or top-dose-only effect, or another doubt; inactive = no such curve, though single readings can be large; an effect the other way counts as inactive or inconclusive. Unless noted, % is scaled to controls: 0 for no effect and ±100 for the full control effect; potency is read from the fitted curve at half-maximal effect.

SMILES	Tau fibril FP	ALDH1A1 block	Tau fluor cs	Tau fibril ThT	HPGD inh	NPSR antagonist
O=C(CN1C(=O)C2CCCCC2C1=O)Nc1nc(-c2ccccn2)cs1 (centres undefined)	-1.5%	22.4µM*	-11.5%	-15.0%	28.2µM*	-17.8%[46.1 µM]
CCOc1cnn(-c2cc(Oc3ccc(C)cc3)ncn2)c(=O)c1Cl	1.1%	11.2µM*	-16.5%	-17.8%	-8.4%	-12.8%[46.1 µM]
CC1(C)CC(=O)C/C(=N\NC(=O)C2CC2c2ccccc2)C1 (centres undefined)	?	31.6µM*	-4.1%	-12.5%	/	-7.4%
CCCC(=O)Nc1ccc(-c2ccc(NC(=O)CCC)cc2)cc1	-3.2%	5.2%	-6.1%	-1.9%	-17.3%	5.8%
Cn1c(C(F)(F)F)nc2c(=O)oc3ccccc3c21	6.1%	6.4%	7.9%	4.2%	-9.3%	-4.7%[46.1 µM]
COCCN(C(=O)Cc1cccs1)C(C(=O)NCc1ccc(OC)cc1)c1ccc(OC)cc1 (centres undefined)	-6.0%	2.24µM*	-18.2%	-4.4%	-14.6%	-13.3%[46.1 µM]
CC(C)CSc1ccccc1NC(=O)c1sc2nc(-c3ccncc3)ccc2c1N	2.9%	/	3.16µM*[quencher]	-15.7%	/	/
O=C(CSc1ccc(-c2ccco2)nn1)NCCc1ccccc1	8.6%	7.08µM*	-9.0%	?	/	9.6%
CC1CN(c2ccc(Oc3ccccc3)cc2)c2nc3c(c(=O)[nH]c(=O)n3C)n2C1 (centres undefined)	9.5%	-4.7%	-0.8%	2.0%	35.5µM*	-9.2%[46.1 µM]
CCOc1ccc(NCc2cc3cc(OC)ccc3[nH]c2=O)cc1	-6.4%	/	?	6.31µM*	/	-10.6%
Cc1ccc(C)c(Cn2c(=O)n(-c3ccc(CC(=O)NCc4ccco4)cc3)c(=O)c3sccc32)c1	?	11.3%	1.7%	-0.5%	-7.6%	-4.7%[46.1 µM]
CCN1C(=O)c2ccccc2S(=O)c2ccc(C(=O)N3CCOCC3)cc21 (centres undefined)	1.1%	/	-10.6%	/	/	16.7%
CC1CCc2c(sc(Nc3nc4c(F)cccc4s3)c2C(N)=O)C1 (centres undefined)	7.1%	?	15.8µM*[quencher]	?	?	5.7%
Cc1ccc(CN2CCN(/N=C/C=C/c3ccccc3[N+](=O)[O-])CC2)cc1	7.9%	6.31µM*	-25.6%	?	/	-24.7%
N=C1C(c2ccccc2)=C(O)CN1CCCO	3.4%	16.7%	-0.5%	-5.5%	/	5.9%
O=C(O)CNC(=O)C(Cc1ccccc1)NC(=O)OCc1ccccc1 (centres undefined)	-0.7%	-0.1%	-7.8%	-8.5%	/	12.1%
CN(CC(=O)NCc1ccncc1)S(=O)(=O)c1ccc2ccccc2c1	0.2%	0.5%	-0.9%	0.6%	/	0.1%
O=C(Nc1ccc(S(=O)(=O)Nc2nccs2)cc1)c1ccc(F)c(S(=O)(=O)N2CCOCC2)c1	2.6%	5.01µM*	-5.3%	2.2%	/	1.4%
COCCCn1c(SCC(=O)N2CCCC(C)C2)nnc1-c1ccco1 (centres undefined)	7.7%	?	-1.9%	-9.1%	-6.4%	-10.1%[46.1 µM]
O=C1Nc2ccc3sc4ccccc4c3c2C1=O	4.3%	/	?	4.47µM*	/	-22.6%
COC(=O)C1=C(C)Nc2c(c(=O)n(C)c(=O)n2C)C1c1ccc(Cl)cc1 (centres undefined)	-2.0%	4.5%	2.5%	0.4%	?	10.5%
CCOc1ccc(C2Nc3ccc4ccccc4c3-c3c2c(=O)oc2ccccc32)cc1 (centres undefined)	?	?	?	1.2%	?	10µM*
Oc1c(Cl)cc(Cl)cc1/C=N/c1nccs1	-11.9%	14.1µM*	?	?	-22.9%	7.4%[46.1 µM]
O=C(CO/N=C/c1ccccc1OC(F)F)N1CCc2ccccc21	6.7%	15.8µM*	2.2%	9.7%	-10.4%	15.1%
Oc1ccc(/C=C/c2nc(-c3ccccc3O)n(-c3ccccc3)n2)cc1	?	-4.8%	31.6µM*[quencher]	?	-14.8%	?
SMILES	Tau fibril FP	ALDH1A1 block	Tau fluor cs	Tau fibril ThT	HPGD inh	NPSR antagonist
CNC(=O)C(=O)NCC1OCCCN1S(=O)(=O)c1cccs1 (centres undefined)	3.8%	?	9.2%	7.5%	-2.4%	11.0%
Cc1ccccc1Cn1cc(NC(=O)COc2ccccc2)cn1	0.4%	?	-25.1%	?	-23.9%	-3.0%[46.1 µM]
CCOC(=O)c1cc(NC(=O)c2ccco2)ccc1N1CCOCC1	-9.2%	2.9%	-5.3%	-4.4%	/	-14.6%
CC1CCN(C(=O)c2ccc(SCc3ccccc3F)c([N+](=O)[O-])c2)CC1	?	?	-18.4%	-13.7%	25.1µM*	-35.2%
O=C1C(=O)c2c(C(=O)c3ccccc3)coc2-c2ccccc21	7.94µM*	?	?	2.51µM*	22.4µM*	-19.5%[46.1 µM]
COc1ccc(CCNC(=O)CSc2cc(=O)n(C)c3ccccc23)cc1OC	-5.8%	/	-9.7%	-6.5%	/	/
COc1ccc(CN2CCN(C(=O)C3CCC(CNS(=O)(=O)c4ccc(C)cc4)CC3)CC2)c(OC)c1OC (centres undefined)	0.7%	20µM*	5.3%	-9.5%	/	-7.7%
C=CCN(C(=O)CSC1=NC(=O)CN1C(C)=O)c1nc(C)c(-c2ccccc2)s1	?	6.31µM*	-14.1%	?	/	?
O=C(CSc1ccc(Cl)cc1)NCc1ccco1	8.6%	-8.8%	1.0%	6.7%	/	-4.6%
COC(=O)c1ccc(-n2nnnc2SCc2ccccc2OC)cc1	-4.0%	14.1µM*	-23.3%	-13.2%	-23.5%	?
CCc1ccccc1NC(=O)N[C@H](C(=O)O)C(C)CC (some centres undefined)	5.2%	-5.2%	-1.3%	-8.4%	-4.3%	-4.2%[46.1 µM]
COc1ccc(S(=O)(=O)N2CCC(CN3C(=O)c4cccc5cccc(c45)C3=O)CC2)cc1	-11.3%	?	-28.7%	-3.6%	?	11.1%
COc1ccc(CCNC(=O)c2cc(-c3ccccc3O)n[nH]2)cc1OC	-11.8%	7.4%	-16.4%	-24.6%	28.2µM*	-14.5%[46.1 µM]
CSc1ccc(C(=S)N2CCN(C)CC2)cc1	-9.5%	31.6µM*	-4.0%	-14.4%	28.2µM*	-4.3%[46.1 µM]
COc1ccc(Cl)cc1C(=O)Nc1nnn(C)n1	-1.4%	2.9%	-4.1%	-7.3%	-8.4%	-28.3%[46.1 µM]
CC1CN(C2CCN(C(=O)COc3ccc(Cl)cc3)CC2)CC(C)O1 (centres undefined)	-8.4%	12.6µM*	-9.4%	?	-2.5%	5.5%[46.1 µM]
C=CCn1c(O)c(N=NC(=O)c2ccccc2NS(=O)(=O)c2cccs2)c2ccccc21	-14.2%	4.47µM*	?	?	/	-18.7%[46.1 µM]
Cc1nc(SCC(=O)NC(=O)NCc2ccco2)nc(C)c1C	-2.5%	-6.5%	-3.8%	-10.9%	/	-6.9%
CC1=C(C(=O)Nc2ccccc2)C(c2ccc[nH]2)n2ncnc2N1 (centres undefined)	-2.7%	/	-18.0%	?	/	/
Cc1ccc(C2CC(c3cccs3)=NN2C(=O)c2ccc(Br)o2)cc1 (centres undefined)	-2.0%	?	-6.0%	0.0%	?	10µM*
Nc1n[nH]c(=S)n1/N=C1/C(=O)Nc2ccccc21	?	7.94µM*	-25.2%	17.8µM*	/	-12.6%

Bioassay records (PubChem)
